# Experimental data as given in publication PMC5540273 (PLoS ONE, 2017).
# Assays:
# Settings in all cases: concentration: 1 μM, replicates: in singlicate; n = 1
# LOK = tested on: T1, LOK
# T1 construct: gene STK10
# LRRK2 = tested on: LRRK2
# LTK = tested on: LTK
# LYN = tested on: LYN
# LZK = tested on: T2, LZK
# T2 construct: gene MAP3K13
# MAK = tested on: MAK
# MAP3K15 = tested on: MAP3K15
# MAP3K1 = tested on: MAP3K1
# MAP3K2 = tested on: MAP3K2
# MAP3K3 = tested on: MAP3K3
# MAP3K4 = tested on: MAP3K4
# MAP4K2 = tested on: MAP4K2
# MAP4K3 = tested on: MAP4K3
# MAP4K4 = tested on: MAP4K4
# MAP4K5 = tested on: MAP4K5
# MAPKAPK2 = tested on: MAPKAPK2
# MAPKAPK5 = tested on: MAPKAPK5
# MARK1 = tested on: MARK1
# MARK2 = tested on: MARK2
# MARK3 = tested on: MARK3
# 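Further: KINOMEscan kinase panel screen.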
SMILES,%Inh (LOK) [%],%Inh (LRRK2) [%],%Inh (LTK) [%],%Inh (LYN) [%],%Inh (LZK) [%],%Inh (MAK) [%],%Inh (MAP3K15) [%],%Inh (MAP3K1) [%],%Inh (MAP3K2) [%],%Inh (MAP3K3) [%],%Inh (MAP3K4) [%],%Inh (MAP4K2) [%],%Inh (MAP4K3) [%],%Inh (MAP4K4) [%],%Inh (MAP4K5) [%],%Inh (MAPKAPK2) [%],%Inh (MAPKAPK5) [%],%Inh (MARK1) [%],%Inh (MARK2) [%],%Inh (MARK3) [%]
COc1cc2nccc(Nc3cccc(Oc4ccccc4)c3)c2cc1OC.Cl [GW284543],0,48,0,0,0,12,0,0,0,0,0,0,0,0,0,15,0,0,8,31
COc1cc2ncn(-c3cc(OCCCc4ccccc4)c(C(N)=O)s3)c2cc1OC [GSK205189],40,5,0,0,0,4,0,22,0,0,16,0,0,14,39,7,0,0,0,0
COc1ccc(-n2cnc3c(N)ncnc32)cc1 [SKF-97236],0,17,20,0,0,0,13,9,8,8,0,22,0,17,19,15,0,15,0,0
COc1cc(OC)cc(-c2cc3cnc(N)nc3nc2NC(=O)NC(C)(C)C)c1,13,0,0,0,0,0,0,0,0,13,32,0,0,0,0,0,0,0,8,0
COc1cc2ncn(-c3cc(OCc4ccc(S(C)(=O)=O)cc4)c(C(N)=O)s3)c2cc1OC [GW869979],20,29,0,26,3,0,0,8,9,0,0,26,0,0,0,0,31,0,10,0
Cl.c1ccc(Cn2cnc3cc(Nc4ncnc5ccccc45)ccc32)cc1 [GW272142],0,0,0,0,22,0,0,5,0,0,0,0,0,0,0,15,0,0,0,0
COc1ccc(CNC(=O)NC2CCN(c3ccnc(Nc4ccc(F)cc4)n3)C2)cc1 (centres unmarked) [GSK1379706],0,23,15,0,71,30,12,2,0,0,0,0,0,3,2,24,2,0,0,4
O=C(NCCNc1ccnc(Nc2ccc(F)cc2)n1)Nc1ccc2c(c1)OCO2 [GSK1379882],0,0,0,0,0,30,0,1,0,0,24,0,0,0,0,0,0,0,0,0
CCC(=O)c1c(-c2ccccc2)c2cc(Cl)ccc2c(=O)n1Cc1cc(S(C)(=O)=O)n(CCC(C)(C)O)n1,16,6,6,18,13,2,43,3,21,37,14,0,0,0,18,23,20,0,15,18
Cc1nnc(-c2ccc3ncn(-c4ccc(S(C)=O)cc4)c3c2)o1 (centres unmarked),4,0,0,8,0,0,0,16,0,0,16,100,0,0,0,11,0,0,0,2
